Where “and” joins values, the source holds several entries; their conditions need not be identical. Equal entries are not always repeated. The panel holds about 83,000 compounds, 20% with a hit somewhere; the sample as a whole holds those more often.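 Interpretation: 100, growth as untreated; towards 0, rising growth inhibition; 0, no net growth; 0 to -100, cell death. Compounds scoring below 10 were considered active.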 Calls of active or inactive are those of the source.

The subject of this assay is MDA-MB-468 breast. The assay can be described thus: NCI-60 one-dose screen, 48 h (100 = growth as untreated, 0 = no growth, -100 = all killed). To be noted: 10 µM unless noted.
As to `CCCCCCCCSC1=CC(=O)C(OC)=C(OC)C1=O`, the growth is -75% (active).
To `O=[N+]([O-])c1cccc(N=Cc2ccccc2)c1` belongs 106% (inactive); to `OCCN1CCN(CC/C=C2\c3ccccc3Sc3ccc(Cl)cc32)CC1`, -97.1% (active).
To `CCSc1oc(C)nc1[P+](c1ccccc1)(c1ccccc1)c1ccccc1` belongs -20.3% (active); to `Cc1cc(N/N=C/c2ccccn2)nc2ccccc12`, -13.3% (active); to `C=CC1=C(C(=O)O)N2C(=O)[C@@H](NC(=O)/C(=N\O)c3csc(N)n3)[C@H]2SC1` (stereo in doubt), 96.1% (inactive).
On to `Cc1ccc(-n2c(-c3cc4c([nH]c5ccccc54)c(-c4cccc(O)c4)n3)n[nH]c2=S)cc1`, for which the growth was -32.3% (active).
In the case of `CCOC(=O)CNC(=O)Nc1ccc(Oc2ccc(NC(=O)NCC(=O)OCC)cc2)cc1`, the growth was 99.5% (inactive).
In the case of `N#Cc1c(-c2ccc(Cl)cc2)nc(NN=Cc2cccc(Cl)c2)nc1N1CCOCC1`, the growth is 85.1% (inactive).
To `Cc1nc(-c2ccccc2)cc2c(O)c(C(=O)NN)[nH]c(=O)c12` belongs 116% (inactive); to `COCCn1cc(-c2nc(-c3c[nH]c4ncccc34)cs2)c2ccccc21`, -7.09% (active); to `CC/C(=C(\CC)c1ccc(OCC[N+](C)(C)C)cc1)c1ccc(OC)cc1`, 2.58% (active).
For `CCn1cc(C(=O)N/N=C/c2ccccc2)c(=O)c2cc(F)c(N3CCNC(C)C3)c(F)c21` (centres undefined) the value was 30.4% (inactive).
For `COC(=O)c1c2c(c(C)[n+]([O-])c1C)C(=O)C=C(NCc1ccc(F)cc1)C2=O` the value was -67% (active); for `COc1ccc(-c2nc3ccccc3n3cccc23)cc1`, 112% (inactive).
Turning to `COc1ccc(/C(C)=N/NS(=O)(=O)c2ccc(C)cc2)cc1OC`, the growth was 104% (inactive).
For `O=C(Nc1cc(-c2ccccc2)[nH]n1)c1ccc(Cl)cc1` the value was 73% (inactive); for `CCCC(=O)Oc1ccc(/C(=C(/CC)Cc2ccccc2)c2ccc(OCCN3CCCC3)cc2)cc1`, 42.8% (inactive); for `COc1c(N)c2c(c([N+](=O)[O-])c1OC)C(=O)OC2`, 107% (inactive).
To `c1cnc2nc3c(cc2c1)oc1ccccc13` belongs 81% (inactive).
Consider `O=C(Nc1ccc(CN2CCOCC2)c(C(F)(F)F)c1)c1nc2ccc3[nH]ncc3c2c2c1CCCC2`, for which the growth was 97.2% (inactive).
For `Cc1cc2oc(=O)cc(CP(=O)(O)O)c2cc1O` the value was 89.8% (inactive); for `O=C(NCCNC(=O)c1cc(S(=O)(=O)NCCc2ccccc2)c(O)c(O)c1O)c1cc(S(=O)(=O)NCCc2ccccc2)c(O)c(O)c1O`, 83.2% (inactive).
For `CC[C@H](Nc1nc(N)nc(N)c1Cl)c1nc2cccc(NCc3ccc(C(=O)NO)cc3)c2c(=O)n1-c1ccccc1` the value was -34.3% (active); for `Cc1nnc(/N=C2\NC(=O)/C(=C/c3ccc(N(C)C)cc3)S2)s1`, 87.2% (inactive).
To `COc1cc2nc(Nc3cccc(Cl)c3)nc(N)c2cc1OC` belongs 26.8% (inactive).
In the case of `O=C(Cc1cccc2ccccc12)N/N=C/c1ccc2c(c1)CCC2`, the growth was 72.3% (inactive).
As for `COc1ccc(Nc2nc(NCc3ccccc3)c3ccccc3n2)cc1`, the growth was 40.2% (inactive).
For `COc1cc(CCn2nnc3c(Nc4ccc(N5CCOCC5)cc4)ncnc32)cc(OC)c1`, the growth is 80.6% (inactive).
To `CNC(=O)c1cc(Oc2ccc3nc(NC(C)=O)sc3c2)ccn1` belongs 100% (inactive); to `Cc1nn(-c2ccccc2)c2ncnc(N/N=C/c3ccccc3)c12`, 84.3% (inactive); to `CC1=CC2c3oc(-c4ccccc4)c(C(=O)c4ccccc4)c3CNC2C=C1` (centres undefined), 97.7% (inactive).
To `COc1cc(/C=C/C(=O)/C=C/c2ccc(-n3ccnc3C)cc2)ccc1O` belongs 24.4% (inactive); to `O=C(/C=C/c1ccccc1)c1ccccc1`, 74.8% (inactive).
For `Oc1c(Cl)cc(Cl)cc1Sc1cc(Cl)cc(Cl)c1O` the value was 84% (inactive) and -2.78% (active) and 67.9% (inactive); for `COc1ccc(S(=O)(=O)N2CCCCC2)cc1NC(=O)c1[nH]c(C)c2c1CCCCC2=O`, -2.19% (active).
As for `CCCCN(CCCC)c1ccc(C(=N)c2ccc(N(CCCC)CCCC)cc2)cc1`, the growth was -92.9% (active).
`O=C(Nc1ccc(-n2ccc3c(NC(=O)c4ccccc4)ncnc32)cc1)c1cccc(C(F)(F)F)c1`: the growth is 58.6% (inactive).
For `N#CSCc1cc(Cl)c(CSC#N)cc1Cl` the value was 66% (inactive).

For the origin of these results see PubChem BioAssay (NCI).
